Screening data (PubChem)
ClpP mod = qHTS Assay for Activators of ClpP; ATP-dependent Clp protease proteolytic subunit (Bacillus subtilis (strain 168)), P80244; purified B. subtilis ClpP, FRET peptide cleavage, 20 min; Potency, µM (highest dose often 57.5 µM), for inactives: top-dose activity change, negative = active; hit rate 1.9% among 340,000; AID 651965, 2013; active means well fitted falling curve with a large enough effect; inconclusive means small, poorly fitted or top-dose-only effect; inactive means no such curve, though single readings can be large or run the other way; further: potency means the concentration at half of the fitted maximal effect; the source files actives as falling curves though it sought activators and does not explain the sign; nearly all actives have a fitted effect of over 65% in size
Target sequence (P80244 whole entry, looked up): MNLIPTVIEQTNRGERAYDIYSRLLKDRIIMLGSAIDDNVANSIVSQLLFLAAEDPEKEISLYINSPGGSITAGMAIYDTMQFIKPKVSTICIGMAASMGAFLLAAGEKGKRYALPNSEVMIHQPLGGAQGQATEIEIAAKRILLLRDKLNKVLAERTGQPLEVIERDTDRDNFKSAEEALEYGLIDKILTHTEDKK
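Buffer: 100 mM Tris/HCl pH8, 100 mM KCl, 0.05% low protease BSA, 2.5% glycerol, 0.01% Tween-20. ClpP 10 microg/mL final; 20 min RT; delta FRET normalized to ADEP and DMSO controls.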
DRD3 agonist = qHTS of D3 Dopamine Receptor Agonist: qHTS; D3R DiscoveRx beta-arrestin cells, luminescence, 90 min; AID 652048, 2013; max activation, %; hit rate 0.58% among 410,000; D(3) dopamine receptor (Homo sapiens), P35462; in the data active means max activation above about 30%; further: 0% is about no effect
Target sequence (P35462 whole entry, looked up): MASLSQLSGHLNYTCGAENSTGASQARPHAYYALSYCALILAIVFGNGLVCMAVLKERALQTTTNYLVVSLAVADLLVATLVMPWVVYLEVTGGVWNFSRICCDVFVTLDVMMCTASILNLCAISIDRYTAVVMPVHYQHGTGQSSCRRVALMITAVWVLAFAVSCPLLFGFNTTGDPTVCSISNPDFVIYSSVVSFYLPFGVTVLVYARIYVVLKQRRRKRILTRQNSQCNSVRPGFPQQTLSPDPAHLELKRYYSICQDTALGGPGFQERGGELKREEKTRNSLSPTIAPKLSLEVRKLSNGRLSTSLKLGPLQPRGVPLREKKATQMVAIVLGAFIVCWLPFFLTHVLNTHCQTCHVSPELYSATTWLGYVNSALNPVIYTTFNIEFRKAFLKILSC
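Agonist-mode cell screen: cells plated at 1500/well and incubated overnight at 37 °C, then exposed to library compounds for 90 min at 37 °C. Detection reagent was added for 30–60 min at room temperature, and luminescence was read.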
DT40 TDP1 no CPT = qHTS for Inhibitors of human tyrosyl-DNA phosphodiesterase 1 (TDP1): qHTS in cells in absence of CPT; DT40 Tdp1-/- hTDP1 cells, no CPT, ATP luminescence, 48 h; Potency, µM (doses to about 46.2 µM), for inactives: at the highest dose activity change, negative = growth inhibition, actives largely listed as inhibitors; hit rate 15% among 420,000; further: potency means the concentration at half of the fitted maximal effect; on the % scale 0 is the no-effect control and ±100 the full control effect; nearly all actives have a fitted effect of over 55% in size
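Luminescent ATP content (CellTiter-Glo) served as the growth readout. Knockout chicken DT40 cells expressing human TDP1 were exposed to compounds without camptothecin for a minimum 48 hr at 37 °C.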
IL-1B inflam inh = qHTS for Inhibitors of Inflammasome Signaling: IL-1-beta AlphaLISA Primary Screen. THP-1 LPS/ATP IL-1B secretion, AlphaLISA, 16 h; hits give low values. activity change, % at 57.5 µM. hit rate 4.7% among 360,000. AID 743279, 2014; in the data active means activity change below about -50%; inconclusive means mostly about -30% to -49%; further: on the % scale 0 is the no-effect control and ±100 the full control effect
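THP-1 cells pretreated 1 hr with compounds (up to 57.5 uM final), then stimulated with LPS (250 ng/mL final) plus ATP (1.25 mM final); secreted IL-1B measured by AlphaLISA after 16 hr, decreased signal indicating inhibition.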
DRD3 antagonist = qHTS of D3 Dopamine Receptor Antagonist: qHTS; D3R cells, DiscoveRx beta-arrestin luminescence, antagonist mode; hits give low values; max response, negative = inhibition, %; hit rate 2.5% among 360,000; D(3) dopamine receptor (Homo sapiens), P35462; in the data active means max response below about -50%; inconclusive means no clear call, values can overlap the other calls; further: on the % scale 0 is the no-effect control and ±100 the full control effect
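Cells expressing the human receptor were seeded at 1500 cells/well, incubated overnight at 37 degrees C in 5% CO2, then exposed to library compounds with dopamine controls for 90 minutes at 37 degrees C before luminescent detection.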
DT40 TDP1 CPT = qHTS for Inhibitors of human tyrosyl-DNA phosphodiesterase 1 (TDP1): qHTS in cells in presence of CPT | AID 686979, 2013 | hit rate 12% among 420,000 | Potency, µM (doses to about 46.2 µM), for the others: top-dose activity change, negative = growth inhibition, most hits filed as inhibitors | chicken DT40 Tdp1-/-;hTDP1 cells + 20 nM CPT, ATP luminescence, 48 h; further: potency means the concentration at half of the fitted maximal effect; on the % scale 0 is the no-effect control and ±100 the full control effect; nearly all actives have a fitted effect of over 55% in size
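Cell growth measured by CellTiter-Glo luminescence after a minimum 48 h, 37 C compound exposure with 20 nM CPT in Tdp1-knockout DT40 cells stably expressing hTDP1, seeded 400/well; qHTS titration format.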
Active calls of the source: *; ? = inconclusive; · = no result given; [ ] = another dose, or the depositor's remark. Hits are enriched below; roughly 21% of the tested compounds scored in any of these assays. Unless noted, the call rests on the fitted dose curve; in most records, active means well fitted inhibition curve with a large enough effect; inconclusive means small, poorly fitted or top-dose-only effect; inactive means flat fitted curve, though single readings scatter.

SMILES	ClpP mod	DRD3 agonist	DT40 TDP1 no CPT	IL-1B inflam inh	DRD3 antagonist	DT40 TDP1 CPT
CCOc1ccc(NC(=O)c2ccc(F)c(S(=O)(=O)N3CCCC3)c2)cc1	17%	-6	12µM*	48	19	9.2µM*
O=C(O)C1CC(=O)N(CCc2ccc(F)cc2)C1 (stereo unspecified)	-1%	3	8%	-3	13	3%
COc1ccc2[nH]c(C)c(CCNC(=S)Nc3ccccc3C)c2c1	-7%	-3	?	-10	-10	18µM*
Cn1c(NC(=O)Cc2cccc3ccccc23)cc(=O)n(C)c1=O	2%	2	-29%	-10	17	-27%
Cc1ccc(CNS(=O)(=O)c2ccc3c(c2)CC(C)N3C(=O)C2CCC2)cc1 (stereo unspecified)	2%	4	21µM*	·	·	?
NC1=NC[C@H](c2ccccc2)N1CCc1cccc(F)c1	1%	6	13µM*	0	-13	16µM*
COc1cc(CNc2ccc3[nH]c(=O)[nH]c3c2)ccc1OCc1ccccc1F	-7%	8	16µM*	?	29	21µM*
CC(OC(=O)/C(C#N)=C/c1ccc(N(C)C)cc1)C(=O)N(C)Cc1ccccc1 (stereo unspecified)	-2%	14	12µM*	10	20	?
CC1(C(=O)NS(=O)(=O)c2cccc(OC(F)F)c2)CCN1C(=O)CCc1cccs1 (stereo unspecified)	2%	10	0%	40	3	-2%
COc1ccc(Cc2nc3ccc(C(=O)NCCn4ccnc4C)cc3o2)cc1OC	32µM*	1	-3%	11	-4	-12%
CN(CCOc1ccc(Cl)cc1)C(=O)c1cc([N+](=O)[O-])ccc1N1CCOCC1	1%	3	12µM*	-5	-2	21µM*
COc1ccc(NC(=O)C(=O)NCCc2csc(-c3ccc(Cl)cc3)n2)cc1	-3%	3	-12%	·	·	-16%
Clc1ccc2c(NCc3ccccc3)ccnc2c1	·	5	10µM*	-99*	26	?
OC[C@@H]1CN(Cc2ccc(-c3ccccc3)cc2)C[C@H](n2cnc3c(N4CCCC4)ncnc32)O1	0%	1	21µM*	-16	0	18µM*
CNC(=O)NNC(=O)c1nc(-c2ccccc2)c(C)o1	·	12	-5%	·	7	6%
C#CCOCCOCCOCCNc1nc(N2CCN(C(=O)CCCCCCCCCCNC(=O)[C@H](CCCCN)n3cc(CCO)nn3)CC2)nc(N2CCN(C(=O)CCCCCCCCCCNC(=O)[C@H](CCCCN)n3cc(C[C@@H](C)CC)nn3)CC2)n1	1%	0	?	-20	0	?
COc1ccc(Nc2nc(-c3ccc4c(c3)NC(=O)CO4)cs2)cc1	·	4	?	-13	4	?
CC(C)c1ccc(NC(=S)Nc2cccc3ccccc23)cc1	4%	-16	16µM*	-8	-23	18µM*
CC1Sc2ccc(S(=O)(=O)N3CCC(C(=O)Nc4cccc(Cl)c4)CC3)cc2NC1=O (stereo unspecified)	-1%	8	18µM*	?	21	?
COCCNC(=O)C(=O)NCC(c1cccnc1)N1CCN(c2ccccc2)CC1 (stereo unspecified)	1%	4	-20%	·	·	1%
CN(CCCc1cnc[nH]1)C(=S)NCCCN(Cc1ccc(Cl)cc1)c1ccc(Br)cn1	-23%	·	?	·	·	?
Cc1cccc(NCc2nc3ccccc3n2C)c1	3%	-1	-6%	5	-12	-7%
CCc1nnc(NC(=O)CSc2nccn2-c2cccc(C)c2)s1	-3%	-6	-13%	7	-15	-21%
CC1=C(C(=O)OC2CCCCCC2)C(c2cccc(Cl)c2)CC(=O)N1 (stereo unspecified)	-5%	3	18µM*	·	·	18µM*
OCC1(Cc2ccccc2)CCCN(Cc2ccc(-c3ccco3)cc2)C1 (stereo unspecified)	-28%	-20	23µM*	-84*	-90*	?
SMILES	ClpP mod	DRD3 agonist	DT40 TDP1 no CPT	IL-1B inflam inh	DRD3 antagonist	DT40 TDP1 CPT
O=C(CCC1CCCCC1)Nc1cccc(C(=O)Nc2ccc(C(=O)O)cc2)c1	·	-2	-25%	-12	-6	-2%
Cc1c(C(=O)N2CCC(Cc3ccccc3)CC2)sc2ncnc(NCc3ccccn3)c12	·	·	-29%	·	·	?
O=C1CC(NS(=O)(=O)c2ccc([N+](=O)[O-])cc2)CN1c1ccc(Cl)cc1 (stereo unspecified)	-2%	-20	16µM*	-6	-11	?
O=c1nc(/C=C/c2ccc(O)c(O)c2)oc2ccccc12	·	-14	-29%	-6	-30	-14%
N#Cc1ccc(CO/N=C/c2ccccc2)cc1	·	-4	-5%	-6	-6	1%
COC(=O)c1cc(Br)ccc1N(Cc1cc(OC)cc(OC)c1)S(C)(=O)=O	2%	-15	16µM*	-15	-10	?
CCNc1ncc2nc(-c3cn(C)c4ccccc34)c(=O)n(C[C@H]3CCCO3)c2n1	·	·	-3%	·	·	5%
N#C/C(=C\c1ccc(Sc2nc3ccccc3[nH]2)o1)c1ccccc1	-12%	3	18µM*	-73*	17	?
COc1c2c(c(C(=O)/C=C/C(C)=C/c3ccccc3)c3c1OCO3)CCN(C)C2	·	·	-18%[9.04 µM]	·	·	-9%[9.04 µM]
CCOC(=O)N1N=C(c2ccc(OC)cc2)CC1(O)C(F)(F)F (stereo unspecified)	0%	3	-23%	-12	-1	0%
CCc1ccccc1N(CC(=O)NCc1ccco1)C(=O)CCC(=O)Nc1nccs1	·	0	-28%	-21	-13	-26%
CCC(Oc1ccccc1)C(=O)N(Cc1ccccc1)c1ccccn1 (stereo unspecified)	-3%	-3	16µM*	0	-20	?
COc1cc(/C=N/NC(=S)NCCc2ccccc2)cc(OC)c1OC	·	0	16µM*	38	58	26µM*
Cn1c(=O)[nH]c(=O)c2c1nc(Br)n2CC(O)COc1ccc(Cl)cc1 (stereo unspecified)	-1%	13	-52%	53	60	?
COc1ccc(CNC(=O)CN2C(=O)COc3ccc(S(=O)(=O)NC4CCCC4)cc32)cc1	0%	0	1%	-5	-2	-1%
COc1ccccc1Nc1nc(Cl)c(C=O)s1	·	-3	?	-53*	1	?
